Test results: the supplement of paper PMC3414501

These compounds were tested on S. cerevisiae AD1-9 (efflux-pump deficient), vegetative growth in YPD (assay: growth sensitivity score (doubling time z-score vs DMSO controls); higher = slower growth, strongly negative scores also mark growth inhibition (complete suppression), active = hit call of the paper). Conditions: stock concentration (mM, diluted 1:100): 10.1; in the data active = 2 or more and inactive = the rest.
Summary of the method: (§1)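 Yeast (Saccharomyces cerevisiae BY4741 and AD1-9) was grown in rich medium in microtiter plates from a starting OD600 of 0.065, with optical density read every 15 min over 24 hours. The growth sensitivity score was the difference between compound and solvent-only means, divided by the solvent-only standard deviation. Every experiment had eight solvent-only wells.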

SMILES	growth sensitivity score
C[C@]12CC[C@H](O)CC1=CC[C@@H]1[C@@H]2CC[C@@]2(C)[C@H]1CC[C@]2(C)O [Methylandrostenediol]	15.1 (active)
CCOC(=O)c1cncn1[C@H](C)c1ccccc1 [Etomidate]	7.78 (active)
NC(=O)OCCCc1ccccc1 [Phenprobamate]	-0.54 (inactive)

What follows are compounds tested on S. cerevisiae BY4741 (wild-type), vegetative growth in YPD in the same assay as above. Conditions: stock concentration (mM, diluted 1:100): 10.
Summary of the method: as §1

SMILES	growth sensitivity score
c1ccc2c3c([nH]c2c1)CNCC3 [Tryptoline]	-1.07 (inactive)
C[C@H]1CCC[C@H](O)CCCCCc2cc(O)cc(O)c2C(=O)O1 [Zeranol]	1.77 (inactive)
COc1ccc(CCN)cc1OC [Homoveratrylamine]	-1.07 (inactive)
CN=C1CN(O)C(c2ccccc2)=c2cc(Cl)ccc2=N1 [Chlordiazepoxide]	1.44 (inactive)
C[N+]1(C)CCN(c2ccccc2)CC1 [Dimethylphenylpiperazinium Iodide]	-0.67 (inactive)
COc1cc(N)c(Cl)cc1C(=O)NC1CN2CCC1CC2 (configuration not stated) [Zacopride]	-1.3 (inactive)
CC[C@]1(O)CC[C@H]2[C@@H]3CCC4=CCCC[C@@H]4[C@H]3CC[C@@]21C [Ethylestrenol]	2.86 (active)
CCN(C(C)=O)c1cccc(-c2ccnc3c(C#N)cnn23)c1 [Zaleplon]	-0.43 (inactive)
CC[C@@H]1C=CC=CC[C@H](C)[C@@H](O)[C@@H](C)C(=O)[C@H](C)[C@@H](O)[C@H](C)C(=O)[C@H](C)[C@@H](O)[C@H](C)C=CC(=O)O[C@H]2[C@@H](C)[C@@H](CC1)O[C@@]1(CC[C@@H](C)[C@@H](C[C@H](C)O)O1)[C@@H]2C [Oligomycin c]	1.53 (inactive)
